Beta apoptosis: blocks beta cell apoptosis. AID 435005. 300,000 compounds, 0.8% hits. protection from apoptosis, % (concentration not given with the values). INS-1E cytokine-induced death, ATP luminescence, 48 h; percent of positive-control rescue, neutral wells zero;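 active = Every replicate reaches about 75%, or at least half do and their mean reaches it too, limit read from the data; inconclusive = At least half of replicates reach the limit but their mean does not; inactive = Under half of replicates reach the limit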;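 also: 0% = cytokine-treated negative control wells and 100% = positive control rescue; higher means more ATP so stronger rescue from cytokine killing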
CSC inhib: blocks cancer stem cells; inhibition, % at 7.5 µM; 300,000 compounds, 1.1% hits; cancer stem cell-like cells viability, luminescence; AID 2717; in the data active = inhibition above about 75%; inconclusive = no clear call, values can overlap the other calls; tested in HMLE shEcad cells
Calb FLC: C. albicans growth modulation with fluconazole; growth inhibition, % (concentration not given with the values); C. albicans CaCi-2 (fluconazole-resistant clinical isolate) + fluconazole, Alamar Blue growth, 48 h; 300,000 compounds, 0.57% hits; AID 1979;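 active = growth inhibition above about 58% in most replicates, limit read from the data, passing the limit was not always enough; inconclusive = exactly half the replicates above a set limit; inactive = most replicates below a set limit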;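 also: all wells also contain fluconazole at 8 µg/ml as a sub-toxic cotreatment; 0% = median of DMSO wells and 100% = median of geldanamycin control wells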
PfHsp90 yeast 2: inhibits growth of yeast expressing Plasmodium falciparum Hsp90 | S. cerevisiae expressing PfHsp90, BacTiter-Glo ATP, 48 h; yeast lacking PDR1 and PDR3 efflux regulators | 310,000 compounds, 0.32% hits | AID 504621 | inhibition, % at 9.4 µM;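 active = every replicate shows inhibition above about 80%, whatever the replicate mean, limit read from the data; inconclusive = mean inhibition reaches the set limit but some replicate falls short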;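 also: 0% = DMSO neutral controls and 100% = 20 µM radicicol positive controls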
Shn3 3UTR inh: inhibitors of Schnurri-3 3'UTR reporter in osteoblasts; Clone20 osteoblast Shn3 3'UTR firefly luciferase, 24 h; inhibition, % at 12.5 µM; 360,000 compounds, 0.52% hits;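 active = mean inhibition of at least 75% with every replicate also reaching 75%; inconclusive = mean inhibition at least 75% but some replicate below; inactive = mean inhibition below 75%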;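 also: 0% = median of neutral control wells and 100% = pilot-screen positive control compound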
The depositor's hits bear a star; ? = inconclusive; / = no result given. Sampled rows, rich in hits. Any-hit rate of the full collection: about 2.2%.

SMILES	Beta apoptosis	CSC inhib	Calb FLC	PfHsp90 yeast 2	Shn3 3UTR inh
Oc1ccc(-c2csc(Nc3ccccn3)n2)c(O)c1	15	103*	1	-26	-102
COc1cc2c(cc1NC(=O)CSc1ccccc1)oc1ccccc12	-2	17	5	5	-19
O=C(Nc1ccc(N2CCN(C(=O)c3ccc(Cl)cc3)CC2)cc1)c1ccc2c(c1)OCCO2	25	/	2	-1	89*
Cc1cc(/C=N/n2cnnc2)c(C)n1-c1ccc(OCc2ccc(Cl)cc2Cl)cc1	113*	103*	33	-1	98*
CN(C)c1ccc(C2Nc3ccccc3C(=O)N2NS(C)(=O)=O)cc1 (configuration not stated)	-6	-11	-5	35	17
c1ccc(COc2cncc(-c3cccnc3)c2)cc1	-4	5	/	2	-10
COc1ccc2c(c1)[nH]c1c(N3CCN(Cc4ccc5c(c4)OCO5)CC3)ncnc12	105*	9	-19	7	77
Cc1ccc([N+](=O)[O-])cc1S(=O)(=O)Nc1cccc(S(=O)(=O)NC2=NCCC2)c1	1	-9	/	/	23
Cc1cc([N+](=O)[O-])nn1CCCC(=O)Nc1cc(Cl)ccc1Cl	-1	-8	1	-5	8
CC(C)(C)S(=O)N1Cc2cc(C(=O)N3CCOCC3)nc(-c3cccc(Br)c3)c2[C@@H]1CCO (some centres not stated)	/	/	/	/	-3
CC[N+](C)(CC)CCC(c1ccccc1)C1CCCCC1 (configuration not stated)	105*	-5	-27	13	7
COc1cc(/C=C/C(=O)c2ccc(NS(=O)(=O)c3ccc(C)cc3)cc2)ccc1OC(F)F	/	-7	6	24	12
CC(NC(=O)/C(C#N)=C1\N=C(NC(=O)c2cccs2)c2ccccc21)c1ccccc1 (configuration not stated)	-2	-3	-2	5	-26
Cc1ccccc1-n1nnnc1SCC(=O)NC1CC1	-6	/	/	7	-22
O=c1c2ccccc2nc(COc2ccccc2)n1/N=C/c1cc([N+](=O)[O-])ccc1O	79*	75*	-3	28	60
COc1cc(C(=S)N2CCOCC2)cc(OC)c1OC(=O)c1ccc(F)cc1	-1	-11	5	-9	-8
O=C(Cc1csc(-c2ccccc2)n1)NCC(=O)Nc1ccc(F)c(F)c1F	0	-2	/	-15	14
O=C(O)c1cccc(N/N=C/c2sc(N3CCOCC3)nc2-c2ccccc2)c1	4	0	-2	-12	-29
COc1ccc(-c2oc3ccccc3c2C#Cc2cncn2C)cc1	5	103*	/	-14	-18
CCOc1cc(NCc2ccccc2)c2ncn(C(C)C)c2c1	-5	/	/	-5	3
Cc1ccccc1C(=O)N/N=C/c1ccc([N+](=O)[O-])s1	/	/	30	0	-3
CCCCCCCCCCCCCC(=O)NO	/	/	/	107*	-4
CC1(C(=O)O)CCCN1C(=O)c1cccc(OC(F)(F)F)c1 (configuration not stated)	/	/	/	/	-7
Cc1[nH]n(-c2ccccc2)c(=O)c1/C=N/Nc1nncc(-c2ccccc2)n1	91*	110*	105*	-55	75
Cc1ccc(C2CC2C(=O)NNC(=S)Nc2cccc(Cl)c2)cc1 (configuration not stated)	6	55	112*	5	-6
SMILES	Beta apoptosis	CSC inhib	Calb FLC	PfHsp90 yeast 2	Shn3 3UTR inh
COc1ccc(N(CC(=O)NC2CC2)S(=O)(=O)c2ccccc2)cc1	-7	-6	3	-11	2
S=C(NN=Cc1ccccn1)N(Cc1ccccn1)Cc1ccccn1	/	/	/	48	81
Cc1ccc(-n2c(SCC(=O)c3c(N)n(C)c(=O)n(C)c3=O)nc3sc4c(c3c2=O)CCCC4)c(C)c1	102*	5	-10	-36	64
CCOc1ccc(C2/C(=C(\O)c3cccc(OC)c3)C(=O)C(=O)N2c2ccccn2)cc1OC (configuration not stated)	-3	-5	1	-6	13
O=C(Cn1cnc2c(nnn2Cc2ccc(F)cc2)c1=O)NC1CCCC1	0	/	100*	3	11
COC(=O)c1c(C(=O)OC)c(-c2ccc(C)cc2)n2c1CCC2	-2	-1	14	18	0
Cc1csc(SCC(=O)Nc2cc([N+](=O)[O-])ccc2F)n1	-3	-8	/	6	-2
O=C(CC1C=Cc2ccccc2N1C(=O)c1ccccc1)c1ccccc1 (configuration not stated)	-5	11	/	-4	16
Cn1cnc([N+](=O)[O-])c1S(=O)(=O)Oc1ccccc1	/	/	/	6	95*
O=C(Nc1ccncc1)c1ccc(Br)cc1	8	-5	93*	-7	21
Cc1nn2c(NCc3ccccn3)cc(C(C)(C)C)nc2c1-c1ccccc1	24	14	7	120*	26
O=C(Oc1c(CN2CCOCC2)cc(Cl)c2cccnc12)c1cccs1	122*	49	101*	15	45
O=C1CCCN1CCCN=c1c([N+](=O)[O-])nn(-c2ccc(Cl)cc2)n1O	/	/	85*	-122	-24
COc1ccc(OC)c(/C=C/C(=O)NCCc2nc3ccccc3[nH]2)c1	-4	-6	-9	-11	/
CS(=O)(=O)c1ccc(Sc2nc3ccccc3s2)c([N+](=O)[O-])c1	-24	/	2	1	95*
COc1ccc(Cl)cc1NC(=O)Nc1ccc(C(=O)N2CCOCC2)cc1	-9	-10	-3	7	15
O=C(NNc1cccc(Cl)n1)c1cccnc1Cl	-1	-1	3	0	-5
Oc1c(Cl)cc(Cl)c2cccnc12	/	/	?	107*	16
O=C(CNc1ccc(F)cc1)N/N=C/c1c(O)ccc2ccccc12	81*	35	34	-3	92*
NC(=S)NN=Cc1nccc2c(N)cccc12	/	/	/	/	86*
O=C1C=CC(=O)c2c(O)c(N3CCN(CCO)CC3)c(Cl)c(O)c21	/	/	/	21	99*
Cc1nn(C)c(C)c1/C=C/C(=O)c1ccc(Cl)cc1Cl	50	-1	92*	0	84
CCC1CCCCN1C(=O)CCn1c(=O)oc2ccccc21 (configuration not stated)	-11	-5	1	0	-54
N#C/C=C/N1CCC(Cc2ccccc2)CC1	0	17	-3	25	-4
Cc1ccc(-c2c3c(nc4sc(C(N)=O)c(N)c24)CCC3)cc1	-42	-8	-5	6	8
